In PubChem BioAssay (NCI):
The panel holds about 79,000 compounds, 15% with a hit somewhere; the sample as a whole holds those more often. The source made the active and inactive calls. Rule as the data show it: active = growth inhibition above about 70%; inactive = the rest.

Tests used:
[1] = NCI Yeast Anticancer Drug Screen. Data for the wt1 strain (AID 149);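 also: 0% = growth of vehicle-treated wt1 cultures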; conditions: S. cerevisiae wt1 strain (SPY 50644) growth inhibition, stronger effect = higher value
How it was run: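 Each compound is tested on wt1 yeast and the loss of growth versus vehicle gives the inhibition value.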

[2] = NCI Yeast Anticancer Drug Screen. Data for the rad50EPP+ strain (AID 151);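 also: 0% = growth of vehicle-treated control cultures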; conditions: S. cerevisiae rad50 mutant strain, stronger effect = higher value
How it was run: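 Measured: growth inhibition of rad50EPP+ yeast. Reference: vehicle-treated controls. Screen uses strains with defined genetic alterations in DNA damage repair or cell cycle control.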

[3] = NCI Yeast Anticancer Drug Screen. Data for the mgt1 strain (AID 153); conditions: S. cerevisiae mgt1 mutant growth inhibition, stronger effect = higher value
How it was run: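 Compounds were applied to mgt1 mutant yeast, and growth was then compared against vehicle-treated control cultures to give percent inhibition.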

[4] = NCI Yeast Anticancer Drug Screen. Data for the rad50 strain (AID 155);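 also: 0% = growth of vehicle-only cultures of the same strain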; conditions: S. cerevisiae rad50 strain growth inhibition, stronger effect = higher value
How it was run: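 Vehicle-treated cultures provide the reference for the growth inhibition reported for compound-exposed, repair-deficient yeast.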

[5] = NCI Yeast Anticancer Drug Screen. Data for the mec2-1 strain (AID 157); conditions: S. cerevisiae mec2-1 strain, stronger effect = higher value
How it was run: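 Compounds were applied to mec2-1 yeast cells. Their growth was then compared with that of vehicle-treated cultures to give growth inhibition.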

[6] = NCI Yeast Anticancer Drug Screen. Data for the rad14 strain (AID 159);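 also: 0% = growth of vehicle-treated control cultures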; conditions: S. cerevisiae rad14 strain growth inhibition, stronger effect = higher value
How it was run: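 Inhibition of growth is reported for a repair-deficient yeast mutant following compound treatment, calculated relative to cultures that received vehicle.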

[7] = NCI Yeast Anticancer Drug Screen. Data for the sgs1 mgt1 strain (AID 161);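 also: 0% = growth of cultures given vehicle only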; conditions: S. cerevisiae sgs1 mgt1 strain, stronger effect = higher value
How it was run: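 Compounds are added to genetically altered yeast, and growth is compared with cultures given vehicle alone to give percent inhibition.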

[8] = NCI Yeast Anticancer Drug Screen. Data for the CLN2oe strain (AID 163);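 also: 0% = growth of vehicle-only control cultures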; conditions: S. cerevisiae CLN2oe strain, stronger effect = higher value
How it was run: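 Cells of an engineered yeast line with disturbed cell-cycle regulation are treated with compound. Inhibition of growth is then calculated relative to the vehicle-treated reference.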

[9] = NCI Yeast Anticancer Drug Screen. Data for the cln2 rad14 strain (AID 165);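 also: 0% = growth equal to vehicle treated cultures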; conditions: S. cerevisiae cln2 rad14 strain, stronger effect = higher value
How it was run: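 Strain: cln2 rad14 yeast, altered in cell cycle control and DNA damage repair. Read-out: growth inhibition vs vehicle.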

[10] = NCI Yeast Anticancer Drug Screen. Data for the bub3 strain (AID 167); conditions: S. cerevisiae bub3 mutant strain, stronger effect = higher value
How it was run: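 Mutant yeast screening strain plus compound; vehicle-treated cultures serve as the 0% inhibition reference.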

[11] = NCI Yeast Anticancer Drug Screen. Data for the wt2 strain (AID 169); conditions: S. cerevisiae wt2 strain growth inhibition, stronger effect = higher value
How it was run: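 Growth of compound-treated yeast is measured and expressed as inhibition relative to vehicle-only controls.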

[12] = NCI Yeast Anticancer Drug Screen. Data for the mlh1 strain (AID 171);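 also: 0% = growth of vehicle-treated control cultures of the same strain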; conditions: S. cerevisiae mlh1 strain growth inhibition, stronger effect = higher value
How it was run: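 Test agents were incubated with yeast bearing a defined DNA damage repair or cell cycle control alteration; values are growth inhibition normalised to vehicle-treated cultures.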

[13] = NCI Yeast Anticancer Drug Screen. Data for the sgs1 strain (AID 173);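 also: 0% = growth of vehicle-only control cultures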; conditions: S. cerevisiae sgs1 mutant, stronger effect = higher value
How it was run: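 Strain with an altered DNA repair or cell cycle pathway exposed to compound. Growth then measured. Value = inhibition versus vehicle control.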

[14] = NCI Yeast Anticancer Drug Screen. Data for the mlh1 rad18 strain (AID 175); conditions: S. cerevisiae mlh1 rad18 strain growth inhibition, stronger effect = higher value
How it was run: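 A repair-deficient yeast strain is exposed to test compound, and growth is scored relative to vehicle-treated controls.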

[15] = NCI Yeast Anticancer Drug Screen. Data for the rad18 strain (AID 177); conditions: S. cerevisiae rad18 mutant growth inhibition, stronger effect = higher value
How it was run: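 DNA-repair-defective yeast; compound treatment; growth inhibition scored against vehicle.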

[16] = at 5.0 µM (retest, dose inferred, filed as 0.5)
[17] = at 50.0 µM (retest, dose inferred, filed as 5.0)

Measured: growth inhibition

Cn1c(=O)c(-c2ccccc2)c(N=[N+]=[N-])c2ccccc21
active: [1]; at 33.0 µM 91% | [1]; at 100.0 µM 90% | [3]; at 33.0 µM 94% | [3]; at 100.0 µM 89% | [4]; at 33.0 µM 92% | [4]; [17] 94% | [4]; at 50.0 µM 82.7% | [4]; at 100.0 µM 92% | [5]; at 33.0 µM 87% | [5]; [17] 92% | [5]; at 50.0 µM 83.8% | [5]; at 100.0 µM 93% | [6]; at 33.0 µM 93% | [6]; at 100.0 µM 89% | [7]; [17] 93% | [7]; at 50.0 µM 87.4% | [8]; at 33.0 µM 94% | [8]; at 100.0 µM 90% | [9]; [17] 89% | [9]; at 50.0 µM 86% | [10]; at 33.0 µM 94% | [10]; [17] 95% | [10]; at 50.0 µM 86.5% | [10]; at 100.0 µM 94% | [11]; at 33.0 µM 87% | [11]; at 100.0 µM 91% | [12]; at 33.0 µM 92% | [12]; at 100.0 µM 88% | [13]; at 33.0 µM 91% | [13]; at 100.0 µM 92% | [14]; [17] 94% | [14]; at 50.0 µM 83% | [15]; at 33.0 µM 93% | [15]; at 100.0 µM 85%
inactive: [1]; at 1.2 µM -38% | [1]; at 3.7 µM -26% | [1]; at 11.0 µM -25% | [2]; at 1.2 µM -15% | [2]; at 3.7 µM 6% | [2]; at 11.0 µM 10% | [2]; at 33.0 µM 4% | [2]; at 100.0 µM -18% | [3]; at 1.2 µM 1% | [3]; at 3.7 µM 0% | [3]; at 11.0 µM 32% | [4]; at 1.2 µM 14% | [4]; at 3.7 µM 7% | [4]; [16] -22% | [4]; at 11.0 µM 20% | [5]; at 1.2 µM -1% | [5]; at 3.7 µM -9% | [5]; [16] -10% | [5]; at 11.0 µM 4% | [6]; at 1.2 µM 12% | [6]; at 3.7 µM 4% | [6]; at 11.0 µM 5% | [7]; [16] 61% | [8]; at 1.2 µM 5% | [8]; at 3.7 µM -17% | [8]; at 11.0 µM 13% | [9]; [16] 23% | [10]; at 1.2 µM 26% | [10]; at 3.7 µM 26% | [10]; [16] -7% | [10]; at 11.0 µM 35% | [11]; at 1.2 µM -35% | [11]; at 3.7 µM -29% | [11]; at 11.0 µM -9% | [12]; at 1.2 µM 1% | [12]; at 3.7 µM 3% | [12]; at 11.0 µM 43% | [13]; at 1.2 µM -11% | [13]; at 3.7 µM -13% | [13]; at 11.0 µM 13% | [14]; [16] -4% | [15]; at 1.2 µM 7% | [15]; at 3.7 µM -5% | [15]; at 11.0 µM 11%

CCCCCCCCCCCC(=O)N(C)C
active: [1]; at 100.0 µM 99% | [2]; at 100.0 µM 90% | [3]; at 100.0 µM 99% | [4]; [17] 92% | [4]; at 50.0 µM 90.5% | [4]; at 100.0 µM 98% | [5]; [17] 96% | [5]; at 50.0 µM 92.7%
inactive: [1]; at 1.2 µM -15% | [1]; at 3.7 µM -13% | [1]; at 11.0 µM -14% | [1]; at 33.0 µM -14% | [2]; at 1.2 µM 5% | [2]; at 3.7 µM 18% | [2]; at 11.0 µM 20% | [2]; at 33.0 µM 47% | [3]; at 1.2 µM 7% | [3]; at 3.7 µM 3% | [3]; at 11.0 µM 18% | [3]; at 33.0 µM 23% | [4]; at 1.2 µM -2% | [4]; at 3.7 µM -5% | [4]; [16] 38% | [4]; at 11.0 µM -18% | [4]; at 33.0 µM 29% | [5]; at 1.2 µM -34% | [5]; at 3.7 µM -24% | [5]; [16] 42% | [5]; at 11.0 µM -27% | [5]; at 33.0 µM 34%
